{
  "source": "PubChem BioAssay (NCI)",
  "note": "The panel holds about 83,000 compounds, 20% with a hit somewhere; the sample as a whole holds those more often.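 In brief: 96-well plates, 48 h treatment, single concentration, percent growth endpoint.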 A number with no mark means an inactive call. Activity calls are given as the source filed them. How the source made its calls: active means growth percent below 10; inactive means the rest.",
  "data": [
    {"tested_on": "OVCAR-3 ovarian", "assay": "NCI-60 one-dose screen, 48 h (100 = growth as untreated, 0 = no growth, -100 = all killed)", "settings": "10 µM", "values": [
      {"compound": "COc1cc2cc(C(=O)N3C[C@@H](CCl)c4c3cc(OC(=O)N3CCN(C)[C@@H]5CSSC[C@H]53)c3ccccc43)[nH]c2c(OC)c1OC", "growth": "-9.08% (active)"},
      {"compound": "CC1=C(CCC=O)C2=C(C)C3(CC3)[C@@](C)(O)C(=O)C2=C1", "growth": "-77.6% (active)"},
      {"compound": "COC(=O)C[C@](O)(CCC(C)C)C(=O)O[C@@H]1C(OC)=C[C@]23CCCN2CCc2cc4c(cc2[C@H]13)OCO4", "growth": "-26.9% (active)"},
      {"compound": "O=C(/C=C/c1ccc(Cl)cc1)c1nc2ccccc2n1Cc1ccc(F)cc1", "growth": "22.7%"},
      {"compound": "CC[C@]12C=CCN3CC[C@@]4(c5ccc(OC)cc5N(C)[C@H]4[C@@](O)(C(=O)OC)[C@@H]1OC(=O)CCC[P+](C1CCCCC1)(C1CCCCC1)C1CCCCC1)[C@@H]32", "growth": "-48.6% (active)"},
      {"compound": "CC1=C2C(=C[C@@](C)(COP(=O)(Oc3ccccc3)Oc3ccccc3)[C@@H]2O)C(=O)[C@@](C)(O)C12CC2", "growth": "-75.4% (active)"},
      {"compound": "CC(=O)Oc1ccccc1C(=O)NC([Se])=NC1CCCCC1", "growth": "-68.1% (active)"},
      {"compound": "CCOP(=O)(CC(F)(F)C(F)(F)F)OCC", "growth": "-61.5% (active)"},
      {"compound": "CC(C)C[C@H](NC(=O)CNC(=O)C[C@H]1O[C@@H]2OC3(C)CC[C@H]4[C@H](C)CC[C@@H]([C@H]1C)[C@@]24OO3)B(O)O", "growth": "-12.4% (active)"},
      {"compound": "C[C@H]1[C@@H](Oc2ccc(-c3cn(-c4ccnc5cc(Cl)ccc45)nn3)cc2)O[C@@H]2OC3(C)CC[C@H]4[C@H](C)CC[C@@H]1[C@@]24OO3", "growth": "32.7%"},
      {"compound": "C[C@H]1[C@H](OC(=O)CCC(=O)N(CCCc2cn(-c3ccc([N+](=O)[O-])cc3)nn2)CCNc2ccnc3cc(Cl)ccc23)O[C@@H]2OC3(C)CC[C@H]4[C@H](C)CC[C@@H]1[C@@]24OO3", "growth": "40.8%"},
      {"compound": "COc1cc2cc(C(=O)N3C[C@@H](CCl)c4c3cc(OC(=O)N3CCN(C)[C@@H]5CSSC[C@@H]53)c3ccccc43)[nH]c2c(OC)c1OC", "growth": "-15.8% (active)"},
      {"compound": "COc1cc2cc(C(=O)N3C[C@@H](CCl)c4c3cc(OC(=O)N3CCN(C(=O)CCC(=O)N5CCN(C)CC5)[C@@H]5CSSC[C@@H]53)c3ccccc43)[nH]c2c(OC)c1OC", "growth": "16.4%"},
      {"compound": "COC(=O)c1ccc(-n2cc(CCCN(CCNc3ccnc4cc(Cl)ccc34)C(=O)CCC(=O)O[C@@H]3O[C@@H]4OC5(C)CC[C@H]6[C@H](C)CC[C@@H]([C@H]3C)[C@@]46OO5)nn2)cc1", "growth": "43.4%"},
      {"compound": "O=C([Se]C1C=CCCC1)c1ccc(C(=O)[Se]C2C=CCCC2)s1", "note": "(centres undefined)", "growth": "-92.4% (active)"},
      {"compound": "O=C(/C=C/c1cccc(Br)c1)c1nc2ccccc2n1Cc1ccc(F)cc1", "growth": "22.1%"},
      {"compound": "CC[C@]12C=CCN3CC[C@@]4(c5ccc(OC)cc5N(C)[C@H]4[C@@](O)(C(=O)OC)[C@@H]1OC(=O)CCC[P+](c1ccc(C)cc1)(c1ccc(C)cc1)c1ccc(C)cc1)[C@@H]32", "growth": "-61.9% (active)"},
      {"compound": "O=C(NC([Se])=NC1CCCCC1)c1ccccc1", "growth": "48.4%"},
      {"compound": "O=C(/C=C/c1ccc(F)cc1)c1nc2ccccc2n1Cc1ccc(F)cc1", "growth": "22.9%"},
      {"compound": "O=C(/C=C/c1ccccc1)c1nc2ccccc2n1Cc1ccc(Br)cc1", "growth": "-72.5% (active)"},
      {"compound": "C=CC[Se]C(=O)c1cncc(C(=O)[Se]CC=C)c1", "growth": "-89.5% (active)"},
      {"compound": "COc1ccc(OC)c(/C=C/C(=O)c2nc3ccccc3n2Cc2ccc(F)cc2)c1", "growth": "-12% (active)"},
      {"compound": "O=C(/C=C/c1ccc(F)cc1)c1nc2ccccc2n1Cc1ccc(Br)cc1", "growth": "-73.6% (active)"},
      {"compound": "CC[C@]12C=CCN3CC[C@@]4(c5ccc(OC)cc5N(C)[C@H]4[C@@](O)(C(=O)OC)[C@@H]1OC(=O)CCCC[P+](c1ccc(C)cc1)(c1ccc(C)cc1)c1ccc(C)cc1)[C@@H]32", "growth": "-77.1% (active)"},
      {"compound": "CC(C)N=C([Se])NC(=O)c1cccs1", "growth": "66.3%"},
      {"compound": "CC1=C(CCC=NNC(N)=O)C2=C(C)C3(CC3)[C@@](C)(O)C(=O)C2=C1", "growth": "-57.4% (active)"},
      {"compound": "Cc1ccc2[nH]c(=S)n(-c3ccc(F)cc3)c(=O)c2c1", "growth": "114%"},
      {"compound": "C#CC[Se]C(=O)c1ccc2n[se]nc2c1", "growth": "46.2%"},
      {"compound": "CC1=C(COCCOC(=O)c2ccc(S(=O)(=O)F)cc2)C2=C(C)C3(CC3)[C@@](C)(O)C(=O)C2=C1", "growth": "9.3% (active)"},
      {"compound": "CC12CCC3(CCC(=O)NCCCNc4ccnc5cc(Cl)ccc45)[C@@](C)(OO[C@]3(C)O1)O2", "growth": "30.8%"},
      {"compound": "O=C(/C=C/c1ccc(Br)cc1)c1nc2ccccc2n1Cc1ccc(Br)cc1", "growth": "-46.9% (active)"},
      {"compound": "COC(=O)CCn1c(-c2ccc(-n3cc(-c4ccc(O[C@H]5O[C@@H]6OC7(C)CC[C@H]8[C@H](C)CC[C@@H]([C@H]5C)[C@@]68OO7)cc4)nn3)cc2)nc2ccccc21", "growth": "20.4%"},
      {"compound": "CC1=C(C=O)C2=C(C)C3(CC3)[C@@](C)(O)C(=O)C2=C1", "growth": "-9.94% (active)"},
      {"compound": "N#C[Se]CC(=O)Nc1cccc(C(F)(F)F)c1", "growth": "-13.7% (active)"},
      {"compound": "CCC[Se]C(=O)c1ccc(C(=O)[Se]CCC)s1", "growth": "-47.6% (active)"},
      {"compound": "C[C@H]1[C@@H](CC(=O)N[C@@H](Cc2coc3ccccc23)B(O)O)O[C@@H]2OC3(C)CC[C@H]4[C@H](C)CC[C@@H]1[C@@]24OO3", "growth": "-14.9% (active)"},
      {"compound": "O=C(/C=C/c1ccco1)c1nc2ccccc2n1Cc1ccc(F)cc1", "growth": "46.3%"},
      {"compound": "COC(=O)C[C@](O)(CCC(C)C)C(=O)O[C@H]1C(OC)=C[C@@]23CCCN2CCc2cc4c(cc2[C@@H]13)OCO4", "growth": "-36.9% (active)"},
      {"compound": "C[C@H]1[C@H](OC(=O)CCC(=O)N(CCCc2cn(-c3ccc(C#N)cc3)nn2)CCNc2ccnc3cc(Cl)ccc23)O[C@@H]2OC3(C)CC[C@H]4[C@H](C)CC[C@@H]1[C@@]24OO3", "growth": "45.2%"}
    ]}
  ]
}
